# The supplement of paper PMC6555819
# System: RARg:RXRa (NR concentration 270 nM, RXRa partner concentration 90 nM)
# Assay: PBM binding z-score (relative to random genomic background probes); higher = stronger binding; sequences stand for … in GC…GCGATTGACAGCGTAGAATGAAGG
# Outline: (§1)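 On custom Agilent 4×180K arrays, double-stranded probes with 34-nt variable regions carried direct-repeat seeds, single-nucleotide variants, half-site ablations or random human genomic background. Ligand-free nuclear receptor dimers were applied for 1 h, and binding was read with antibodies against each partner (one per run). Binding z-scores come from regression-normalized fluorescence, with the random background probes as reference.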
row,Sequence,PBM binding z-score
1,AATACAGGGTCATCGTAGGCCAGAGTTCGCACAG,5.67
2,CCTATTAGTTGACCATAAGGGAAACCGAAGCTCG,0.264
3,CCGAGCAGGCCAGGGTCACTCAAGCATTTCGCTT,3.13
4,CTCGAAAGGTCGTGCTCAGGTGTGTATACCAAAC,4.45
5,CCTCGGAGGACAACACGAGGTCAGAGCTGCCAGA,3.58
6,TCTGCTAGGTCAGTTGGTCAGCAAACGAGCTGCC,2.78
7,GCATATAGGTAATACAAGGTGAAAGTACGATTGT,0.699
8,ATCTCTAGGTACAAGTTCAGTGAATCCCGAGGAT,0.997
9,ATCGAAAGATCGAAGGTGAGTATACCCACCCGAA,0.34
10,CCTAGCAGGCCAATCTGGGTCACTGAAGGCTTGA,1.15
11,CCAGACAGGTGAAAGGTAACTCATTCTGGTACGC,1.41
12,ATCTCTAGGTAACACTCAGTTCAGTGAAGAACGC,0.926
13,ACTTACGGGTCAAAGAGGTTATAGCACGCGTATA,5.32
14,CCTATTAGTTGACGATAAGGGCAACCGAAGCTCG,0.95
15,GCTTACGGGTCAAAGGATATAGCATGAATAGAAT,4.62
16,ACAGACAGCTGATGAAGGTAACTCAGGCTATCAT,0.146
17,GGAACGAGGGCAAAGTTGATAGCGTCTGTCGACG,2.22
18,TTACCAAGGTGAAGATCGTTGATCCCTCTGTAGA,0.271
19,TATTGTAGATCAAGCAGGTTAAGAAAGCCTGAGT,0.285
20,CCTCGGAGGACAGAAGGTCAGTGCTGTCCGCTTT,3.14

row,Sequence,PBM binding z-score
1,GCTATTAGTTGAAAGGGCAACAGAATGATTCTCG,1.36
2,TAGCCTAGGTCATTGGCCAGTATACCACGCGAAC,3.66
3,ACTCGGAGGACAATGGTCAGAGCTACGCCAGTGA,0.217
4,TCATATAGGTAAATGCTAGGCGAAAGTCCGATCT,0.217
5,CCTCAAAGTTCAACTAAGGTAACGTAAAGCACGC,6.18
6,TCATATAGCTAAAGGTGAAAGTCGAACGATATGA,1.43
7,TCGAGTAGGTGAGGGGCATTCAGAATGGCGTCGA,-0.0952
8,TCATAGAGGTAATACAGGTGAAAGTCGGCATCTA,0.441
9,TATATTAGTTGATTAGGGCAACCGAAACAGCGGA,0.789
10,ACTAGTTGGTCAGCTGAGGTCACACGCAATTCGG,4.1
11,CGAACTAGGTCAGAACAGGACAGCGAAGGATGAT,2.39
12,CGTCCAAGGTCAATGCTAGGTTAGTGAAAGCATT,6.12
13,AGTCAAAGTTCATTAGGTAACGTAAGATTCAGCT,5.26
14,CCTAATAGTTGACCATAAGGGCAACCGAAGCTCG,1.61
15,CAAACTAGTTCACAGAGGTCAAAGTCCGTGCGTA,6.03
16,CCGACTGGGGCAAAAGGTTACCATAAGCCAGCCC,3.72
17,TCTTGTAGATCAACAGGAGCTTAAGAAAGATCGA,0.118
18,ACAGACAGGTGAGTGAATGTAACTCAGCTGGACG,0.386
19,ATTATTAGTTGAGACGAGGGCAACCGATAGGTTG,1.02
20,AGAATGAGGATATACGTAGATCAGGGAAGAAAGT,0.0404

# System: RARg homodimer (NR concentration 270 nM)
# Assay: as above
# Outline: as §1
row,Sequence,PBM binding z-score
1,AATACAGGGTCATCGTAGGCCAGAGTTCGCACAG,5.21
2,CCTATTAGTTGACCATAAGGGAAACCGAAGCTCG,0.552
3,CCGAGCAGGCCAGGGTCACTCAAGCATTTCGCTT,2.66
4,CTCGAAAGGTCGTGCTCAGGTGTGTATACCAAAC,3.62
5,CCTCGGAGGACAACACGAGGTCAGAGCTGCCAGA,3.22
6,TCTGCTAGGTCAGTTGGTCAGCAAACGAGCTGCC,3.8
7,GCATATAGGTAATACAAGGTGAAAGTACGATTGT,0.793
8,ATCTCTAGGTACAAGTTCAGTGAATCCCGAGGAT,1.14
9,ATCGAAAGATCGAAGGTGAGTATACCCACCCGAA,0.489
10,CCTAGCAGGCCAATCTGGGTCACTGAAGGCTTGA,1.38
11,CCAGACAGGTGAAAGGTAACTCATTCTGGTACGC,0.877
12,ATCTCTAGGTAACACTCAGTTCAGTGAAGAACGC,0.875
13,ACTTACGGGTCAAAGAGGTTATAGCACGCGTATA,4.72
14,CCTATTAGTTGACGATAAGGGCAACCGAAGCTCG,0.873
15,GCTTACGGGTCAAAGGATATAGCATGAATAGAAT,3.96
16,ACAGACAGCTGATGAAGGTAACTCAGGCTATCAT,0.225
17,GGAACGAGGGCAAAGTTGATAGCGTCTGTCGACG,1.75
18,TTACCAAGGTGAAGATCGTTGATCCCTCTGTAGA,0.232
19,TATTGTAGATCAAGCAGGTTAAGAAAGCCTGAGT,0.147
20,CCTCGGAGGACAGAAGGTCAGTGCTGTCCGCTTT,3.23

row,Sequence,PBM binding z-score
1,GCTATTAGTTGAAAGGGCAACAGAATGATTCTCG,1.47
2,TAGCCTAGGTCATTGGCCAGTATACCACGCGAAC,3.92
3,ACTCGGAGGACAATGGTCAGAGCTACGCCAGTGA,0.925
4,TCATATAGGTAAATGCTAGGCGAAAGTCCGATCT,0.256
5,CCTCAAAGTTCAACTAAGGTAACGTAAAGCACGC,6.74
6,TCATATAGCTAAAGGTGAAAGTCGAACGATATGA,0.944
7,TCGAGTAGGTGAGGGGCATTCAGAATGGCGTCGA,-0.106
8,TCATAGAGGTAATACAGGTGAAAGTCGGCATCTA,0.488
9,TATATTAGTTGATTAGGGCAACCGAAACAGCGGA,1.19
10,ACTAGTTGGTCAGCTGAGGTCACACGCAATTCGG,4.4
11,CGAACTAGGTCAGAACAGGACAGCGAAGGATGAT,3.18
12,CGTCCAAGGTCAATGCTAGGTTAGTGAAAGCATT,6.16
13,AGTCAAAGTTCATTAGGTAACGTAAGATTCAGCT,5.92
14,CCTAATAGTTGACCATAAGGGCAACCGAAGCTCG,1.18
15,CAAACTAGTTCACAGAGGTCAAAGTCCGTGCGTA,5.68
16,CCGACTGGGGCAAAAGGTTACCATAAGCCAGCCC,2.32
17,TCTTGTAGATCAACAGGAGCTTAAGAAAGATCGA,-0.187
18,ACAGACAGGTGAGTGAATGTAACTCAGCTGGACG,0.453
19,ATTATTAGTTGAGACGAGGGCAACCGATAGGTTG,1.18
20,AGAATGAGGATATACGTAGATCAGGGAAGAAAGT,0.424
